# Assay outcomes as filed in PubChem BioAssay.
# Hits are enriched below; roughly 11% of the tested compounds scored in any of these assays.
# HCV inhibitor – HCV inhibition | hit rate 3.4% among 340,000 | Potency, µM (top dose mostly 41.8 µM), inactives show at the highest dose activity change, negative = inhibition, hits mostly inhibitors | Huh7.5.1 HCVcc-Cre infection, luciferase reporter, 44 h; further: on the % scale 0 is the no-effect control and ±100 the full control effect
#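 1,000 cells/well; 4 h culture; + compound; + HCVcc-Cre (~0.5 moi); 44 h; luciferase substrate, RT 15 min; read 15 sec.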
# NS1 inh – blocks influenza NS1 protein function; Potency, µM (doses to about 46.1 µM), for the others: at the highest dose activity, positive = more growth; hit rate 0.4% among 270,000; calls by dose curve; further: actives are rising curves; nearly all actives have a fitted effect of over 50% in size
#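 A cell-based growth assay was used: compounds that relieve NS1-induced slow growth of budding yeast raise OD600. Assay medium was yeast nitrogen base with ammonium sulphate and -URA supplement, pH 6.0, with 2% galactose.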
# Vaccinia Venus – inhibitors of vaccinia virus (Venus reporter). hit rate 0.46% among 330,000. Potency, µM (top dose mostly 36.5 µM), for inactives: top-dose activity change, negative = inhibition, usual class: inhibitors. Vaccinia virus Venus reporter expression, fluorescence. AID 720580; calls by dose curve; tested in A549 cells; further: on the % scale 0 is the no-effect control and ±100 the full control effect; nearly all actives have a fitted effect of over 30% in size
# Pf growth 96h – inhibits malaria parasite growth, 96 h | AID 504834 | Potency, µM (series often up to 28.7 µM), for inactives: top-dose activity change, negative = inhibition, actives largely listed as inhibitors | hit rate 6.9% among 320,000 | P. falciparum luciferase reporter growth, 96 h; further: on the % scale 0 is the no-effect control and ±100 the full control effect
#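 Two parasite generations (96 h, 37 C, 5% CO2) of compound exposure in infected erythrocytes (0.05% parasitemia, 2% hematocrit). Luciferase-reporter P. falciparum; decreased luminescence indicates inhibited growth, aimed at apicoplast-acting delayed death.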
# Vaccinia mCherry – inhibitors of vaccinia virus infection (mCherry reporter signal) | Vaccinia virus mCherry reporter infection, fluorescence | Potency, µM (top dose mostly 36.5 µM), for inactives: top-dose activity change, negative = inhibition, most hits filed as inhibitors | hit rate 0.63% among 310,000 | AID 720579; calls by dose curve; tested in A549 cells; further: on the % scale 0 is the no-effect control and ±100 the full control effect; nearly all actives have a fitted effect of over 35% in size
# Pf growth 48h – inhibits P. falciparum growth in the first generation, 48 h | hit rate 5.9% among 310,000 | P. falciparum luciferase growth in erythrocytes, 48 h | Potency, µM (highest dose often 28.7 µM), without a hit: top-dose activity change, negative = inhibition, most hits filed as inhibitors | AID 504832; further: on the % scale 0 is the no-effect control and ±100 the full control effect
#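 Here the parasites carry a stable luciferase gene and grow inside erythrocytes in Albumax-based RPMI medium with compound for one erythrocytic cycle. Activity is scored as loss of luminescent signal.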
# * hit, by the source's call; i = inactive; u = inconclusive; x = not tested or not shown; [ ] = another dose, or the depositor's remark. Unless noted, the call rests on the fitted dose curve; in most records, active means well fitted inhibition curve with a large enough effect; inconclusive means small, poorly fitted or top-dose-only effect, or another doubt; inactive means no such curve, though single readings can be large or run the other way. Potency means the concentration at half of the fitted maximal effect.
SMILES,HCV inhibitor,NS1 inh,Vaccinia Venus,Pf growth 96h,Vaccinia mCherry,Pf growth 48h
Cc1cc(C)n(Cc2ccc(C(=O)N/N=C/c3ccc(-c4ccc([N+](=O)[O-])cc4)o3)o2)n1,u,0.4%,-17.6%,5.22µM*,-2.5%,-9.5%
C/C(=N\Nc1nccnc1Cl)c1ccc(O)cc1,3.5%,-5.4%,x,7.38µM*,x,24.1%
CN(c1cc(Cl)c2c(c1)OCO2)c1cc2c(c3c1ccn3C)C1CCC2C1 (stereo not drawn),x,x,-2.5%,x,27.4%,x
Cc1ccc(NC(=O)Cn2ncn3c(cc4ccccc43)c2=O)c(C)c1,-4.6%,19.0%,-15.5%,-8.7%,-15.9%,19.0%
COc1ccc(C(=O)N(Cc2ccco2)Cc2ccccc2F)cc1Cl,x,x,-4.6%,x,-12.4%,x
COc1ccc(CCNC(=O)C(=O)NCC2OCCN2S(=O)(=O)c2ccc(Cl)cc2)cc1OC (stereo not drawn),8.91µM*,4.7%,-26.1%,29.8%,-22.2%,u
COc1ccc(/C=N/N=C2/NC(=O)C(c3ccccc3)S2)c(OC)c1 (stereo not drawn),-4.8%,8.7%,x,u,x,u
COc1ccccc1-n1c(CNC(=O)c2ccc(S(=O)(=O)N3CCOCC3)cc2)n[nH]c1=S,17.2%,2.1%,-2.7%,u,i,x
CN(C(=O)Nc1ccc(Cl)cc1Cl)[C@H]1c2cc(Br)ccc2OC[C@H]1CO,12.6µM*,-18.5%,x,u,x,8.28µM*
CC1(OCON)CCCc2ccccc21 (stereo not drawn),18.2%,3.3%,-17.4%,36.6%,-12.0%,0.5%
C[C@@H](C(=O)NCCc1c[nH]c2ccccc12)[C@H]1C[C@]1(C)[C@H](NC(=O)OCc1ccccc1)c1ccccc1,u,28.3%,-29.6%,9.28µM*,-12.6%,13.1µM*
O=S(=O)(c1ccc2c(c1)nc(COc1ccc(Cl)cc1)n2CC1CCCO1)N1CCOCC1 (stereo not drawn),-29.5%,9.1%,x,11.7µM*,x,u
COc1ccc(CCN2C(=O)CSC2=S)cc1OC,-0.6%,-5.5%,46.1%,u,-13.0%,-8.4%
CCOC(=O)Cn1c(-c2nonc2NC(=O)c2ccccc2F)nc2ccccc21,u,7.0%,9.5%,x,10µM*,x
O=C(Nc1ccc2ccccc2c1)C(c1ccccc1)C1CCCC1 (stereo not drawn),u,-45.1%,x,2.08µM*,x,8.28µM*
O=c1c2oc3ccccc3c2[nH]c(=S)n1-c1ccc(F)cc1,19.6%,x,-0.9%,8.28µM*,-13.1%,4.8%
CC(C)CN1C(=O)C(=O)N(CC(=O)NC2CCCc3ccccc32)C1=O (stereo not drawn),12.5%,x,-2.6%,16.0%,-5.2%,4.9%
COc1cccc(C(=O)NC(=S)N2CCN(c3ccc(C(F)(F)F)cc3[N+](=O)[O-])CC2)c1,u,9.3%,-19.3%,u,-20.9%,-16.8%
COc1cc([C@H]2c3[nH]c4ccccc4c3C[C@H]3C(=O)N4[C@@H](c5cc(OC)c(OC)c(OC)c5)c5[nH]c6ccccc6c5C[C@H]4C(=O)N23)cc(OC)c1OC,-5.8%,9.3%,u,0.465µM*,u,0.415µM*
Cn1c(SSc2ccc(-c3cccnc3)n2C)ccc1-c1cccnc1,-16.9%,x,u,x,12.6µM*,x
O=C(C[n+]1cc(-c2ccc(Cl)cc2)n2c1CCCCC2)c1ccccc1,-0.9%,-1.7%,-13.1%,u,i,u
CCc1ccc(Cn2nnc(C(=O)Nc3ccc(OC)cc3OC)c2N)cc1,-0.1%,2.4%,-17.0%,7.38µM*,-8.3%,x
O=C(Nc1ccc2oc(-c3cccnc3)nc2c1)c1ccco1,-4.2%,-75.4%,-22.5%,-9.2%,-14.4%[1.46 µM],-26.2%
O=C(OCCCN=C1NS(=O)(=O)c2ccccc21)c1ccccc1F,-7.9%,-2.1%,x,-6.4%,x,-6.1%
CCOC(=O)C1=C(C)N(C2CCCCC2)C(=O)C1,13.7%,-2.3%,-16.4%,x,x,u
Cc1ccc(NS(=O)(=O)c2ccc(-c3ccc(=O)[nH]n3)o2)cc1N(C)C,3.6%,4.6%,-10.8%,-12.9%,-3.9%,18.4%
CCS(=O)(=O)n1c(Cc2cccs2)nc2ccccc21,9.3%,x,-19.3%,65.3%,2.8%,-7.8%
